Source: PubChem (Broad Institute)
Beta cell apopt: blocks beta cell apoptosis; INS-1E cytokine-induced death, ATP luminescence, 48 h; percent of positive-control rescue, neutral wells zero; protection from apoptosis, % (no concentration beside the values); 300,000 compounds, 0.8% hits; AID 435005;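 active = Every replicate reaches about 75%, or at least half do and their mean reaches it too, limit read from the data; inconclusive = At least half of replicates reach the limit but their mean does not; inactive = Under half of replicates reach the limit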;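 note: 0% = cytokine-treated negative control wells and 100% = positive control rescue; higher means more ATP so stronger rescue from cytokine killing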
CSC inhib: blocks cancer stem cells; cancer stem cell-like cells viability, luminescence; 300,000 compounds, 1.1% hits; inhibition, % at 7.5 µM; in the data active = inhibition above about 75%; inconclusive = no clear call, values can overlap the other calls; tested in HMLE shEcad cells
Shn3 inh set2: reduces Shn3 3'UTR luciferase signal in osteoblasts | Clone20 osteoblast Shn3 3'UTR firefly luciferase, 24 h | inhibition, % at 12.5 µM | AID 588674 | 360,000 compounds, 0.52% hits;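 active = mean inhibition of at least 75% with every replicate also reaching 75%; inconclusive = mean inhibition at least 75% but some replicate below; inactive = mean inhibition below 75%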;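 note: 0% = median of neutral control wells and 100% = pilot-screen positive control compound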
Calb FLC: C. albicans growth modulation with fluconazole; 300,000 compounds, 0.57% hits; AID 1979; C. albicans CaCi-2 (fluconazole-resistant clinical isolate) + fluconazole, Alamar Blue growth, 48 h; growth inhibition, % (concentration not given with the values);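 active = growth inhibition above about 58% in most replicates, limit read from the data, passing the limit was not always enough; inconclusive = exactly half the replicates above a set limit; inactive = most replicates below a set limit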;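 note: all wells also contain fluconazole at 8 µg/ml as a sub-toxic cotreatment; 0% = median of DMSO wells and 100% = median of geldanamycin control wells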
PfHsp90 set2: growth inhibition of yeast expressing Plasmodium Hsp90; inhibition, % at 9.4 µM; S. cerevisiae expressing PfHsp90, BacTiter-Glo ATP, 48 h; yeast lacking PDR1 and PDR3 efflux regulators; 310,000 compounds, 0.32% hits;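 active = every replicate shows inhibition above about 80%, whatever the replicate mean, limit read from the data; inconclusive = mean inhibition reaches the set limit but some replicate falls short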;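 note: 0% = DMSO neutral controls and 100% = 20 µM radicicol positive controls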
* = called active by the depositor; u = inconclusive; x = no result shown; + = active, no number. Most compounds without a hit are left out; they make up all but 2.2% or so of the library.

SMILES	Beta cell apopt	CSC inhib	Shn3 inh set2	Calb FLC	PfHsp90 set2
COc1ccc(NC(=O)CC2C(=O)N(C)C(=S)N2CCc2ccc(F)cc2)cc1 (configuration not stated)	2.2	45.6	7.0	-16.4	x
O=C(Nc1cc(S(=O)(=O)Nc2ccc(Cl)cc2)ccc1N1CCCCC1)c1ccc(F)cc1Cl	9.1	77.5*	6.9	16.6	2.6
Cc1cccc(N2CCN(c3nc(C)cc(C)c3C#N)CC2C)c1 (configuration not stated)	-2.5	29.9	-39.1	90.0*	-4.2
COc1ccc(-c2c/c(=N\c3nc(-c4ccccc4)c(C)s3)c3ccccc3o2)cc1O	28.2	79.8*	-18.8	-2.7	-18.3
CCn1cc(CN2CCC(n3nccc3NC(=O)C(OC)c3ccccc3)CC2)cn1 (configuration not stated)	-4.8	5.5	-5.0	5.5	11.4
O=S(=O)(c1ccc(Cl)cc1)N1CCC(n2cnc3cc(C(F)(F)F)ccc32)CC1	10.0	84.8*	-18.9	19.3	x
Cc1ccccc1-n1c(CSC(=N)N)nc2ccccc2c1=O	-5.7	-11.7	-7.0	9.0	-14.9
Cn1c(SCC(=O)N2CCc3ccccc3C2)nnc1-c1cccs1	-4.4	5.4	-3.3	-0.1	x
CCN(CC(=O)Nc1ccc(NC(C)=O)cc1)C(=O)CCCOc1ccc(C(C)(C)C)cc1	92.8*	29.4	8.8	3.4	x
COCC(C)n1c(SCC(=O)NC(=O)NCc2ccccc2)nc2ccccc2c1=O (configuration not stated)	-7.6	-5.5	20.9	x	x
C=C1C(=O)[C@]23C[C@H]1CC[C@H]2[C@]1(C)[C@@H](OC(C)=O)CC[C@@](C)(C(=O)OC)[C@H]1C[C@@H]3OC(C)=O	x	x	95.5*	x	x
Cc1ccc(NC(=O)c2ccccc2)cc1	6.1	13.5	-74.7	-10.1	x
CN(C)c1ccc(/C=N/NC(=O)COc2ccccc2)cc1	-9.7	-11.8	9.3	-16.8	-31.3
Cc1ccc(NS(=O)(=O)c2ccc(Cl)c(NC(=S)NC(=O)C3CCCCC3)c2)cc1Cl	101.6*	106.0*	2.9	3.9	-1.9
Cc1ccsc1/C=N/NC(=O)c1cc(-c2ccncc2)nc2ccccc12	3.7	78.3*	-2.3	0.8	-4.6
COc1ccc(Br)cc1C(C[N+](=O)[O-])c1c(N)n(C)c(=O)n(C)c1=O (configuration not stated)	43.5	83.4*	54.6	7.0	1.0
CC1Oc2cc3oc4c(O)c(O)ccc4c(=O)c3c(O)c2C1(C)C (configuration not stated)	-0.7	-0.2	-37.6	96.6*	103.9*
Cc1cc(C(C)(C)C)cc(C)c1Cn1c2[n+](c3ccc(C(F)(F)F)cc31)CCCCC2	86.4*	19.1	-0.5	33.9	x
O=C(Nc1ccccc1C(=O)O)c1cc(S(=O)(=O)N2CCCCC2)c(Cl)cc1Cl	-5.4	-7.1	-11.2	-3.8	28.8
S=C(Nc1cccc(Cl)c1)N(CCCN1CCCC1)Cc1cccn1Cc1ccc(Cl)cc1	19.9	96.0*	52.3	-5.0	12.5
COc1cc(CNCCc2c[nH]c3ccccc23)ccc1OCc1ccc(F)cc1	31.4	+	-14.1	u	6.2
O=S(=O)(c1ccc(S(=O)(=O)N2CCCC2)cc1)N1CCCCCC1	x	10.6	-3.2	-16.9	x
COc1cc2sc3ccc(C#CC4(O)CCCCC4)cc3c(=O)c2cc1OC	35.9	10.4	-53.3	4.7	4.1
Cc1ccc(C(=O)NCC(c2ccc(F)cc2)N2CCOCC2)s1 (configuration not stated)	-1.0	-3.0	-4.8	x	17.9
Nc1c(S(=O)(=O)c2cccc(Cl)c2)c2nc3ccccc3nc2n1/N=C/c1ccc(O)c(O)c1	51.2	-9.7	x	85.3*	x
SMILES	Beta cell apopt	CSC inhib	Shn3 inh set2	Calb FLC	PfHsp90 set2
Clc1ccc(OCCCNCc2ccccc2)c2ccccc12	27.7	110.4*	5.1	17.4	-2.9
CN1CCN(NC(=S)NC(C)(C)CC(C)(C)C)CC1	-6.8	-6.9	-3.8	-35.9	5.2
Cc1cccc(N2C(=O)/C(=C/c3cccnc3)SC2=S)c1	-6.1	3.6	19.1	-18.9	6.3
Cc1ccc(/C=C/C(=O)c2cc(Br)ccc2OC(=O)c2ccco2)cc1	8.2	93.3*	-14.6	0.7	-14.2
Cc1cc(C)c2c(N=NN3CCOCC3)[nH]nc2n1	x	-13.4	-27.7	0.6	101.9*
O=S(=O)(c1ccc2ccccc2c1)N1CCN(C(=S)Nc2ccc(F)c(Cl)c2)CC1	-3.5	30.9	33.0	2.9	-8.2
O=C1c2cccc3cc([N+](=O)[O-])cc(c23)C(=O)N1CCN1CCCC1	x	x	94.3*	u	-21.0
O=c1cc(N2CCCCC2)c(-c2ccccc2)nn1Cc1c(Cl)cccc1Cl	15.9	104.2*	16.8	12.3	-60.1
Cc1n[nH]c(=S)n(NC(=O)CC(=O)Nn2c(=S)[nH]nc(C)c2=O)c1=O	1.6	-2.5	12.9	93.3*	54.5
O=C(NCCOCCOCCNC(=O)c1cccnc1)c1cccnc1	119.8*	-1.4	-16.9	-0.1	7.6
O=C(Nc1ccc(Oc2ccc(C(=O)O)c(C(=O)O)c2)cc1)c1cccs1	-2.1	0.2	10.0	7.8	-42.5
N/C(=N\OC(=O)N1c2ccccc2Sc2ccccc21)c1ccccc1	10.0	1.2	2.1	94.2*	-8.6
COc1cc(Cl)c(NC2=CC(=O)C(=O)c3ccccc32)c(OC)c1	104.9*	109.9*	19.0	x	-39.7
Cc1ccc2nc(-c3ccncc3)cc(-c3ccccc3)c2c1	7.5	30.6	-11.7	-6.8	-8.0
OC[C@H]1O[C@@H](Oc2ccc(O)cc2)[C@H](O)[C@@H](O)[C@@H]1O	x	x	87.7*	x	26.2
Nc1ccc2c(c1)C(=NO)c1cc([N+](=O)[O-])ccc1-2	x	x	10.5	x	-115.2
CCc1c(C2(O)CCCCC2)[nH]c2ccc(C(F)(F)F)cc12	20.1	83.9*	46.2	-13.4	22.6
Cc1ccc(SCCC(=O)N/N=C/c2ccccc2O)cc1	42.5	22.1	18.5	92.2*	-3.5
COc1cccc(/C=N/NC(=O)c2ccoc2C)c1O	85.5*	13.7	73.5	-5.3	3.8
Cn1cccc1C(=O)Nc1nc(-c2ccccn2)cs1	52.1	23.7	-48.4	u	-28.3
Cc1ccc(NS(=O)(=O)c2ccc(CCC(=O)NCc3ccccn3)cc2)cc1	-1.0	-12.4	5.1	-4.9	-5.5
CN(C)c1cc(-c2cccc(C(F)(F)F)c2)oc(=O)c1Cl	x	-14.9	-5.9	-2.8	14.7
CC(C)(C)C(=O)NNC(=O)c1cnccn1	-1.2	0.1	16.4	-11.9	18.7
Cc1nnc(NC(=O)c2oc3ccccc3c2C)s1	0.9	-5.3	-99.9	-0.4	-6.4
